Targets with a hit are over-represented here; the source holds about 8,800 in all. About 0.5% of all pairs of compound and target were hits. Unmarked numbers belong to inactive results.
Tests used:
Experiment in all cases: log2 fold change, soluble protein after heating vs DMSO (PISA); higher = thermal stabilisation; K562 lysate, 10 uM; active = over 0.2 and 3.5 SD of the protein, either way, in both replicates (recomputed)
[1] = compound: CS(=O)(=O)CCNCc1ccc(-c2ccc3ncnc(Nc4ccc(OCc5cccc(F)c5)c(Cl)c4)c3c2)o1 [lapatinib]
Procedure, shortened: (§1)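 Pellets of K562 cells were dounce-homogenised in PBS pH 7.4 with 1 mM MgCl2, and the crude extract was held at 1 mg/mL protein for a 30 min treatment with 10 μM compound. Aliquots were heated for 3 min over 48°C-58°C and pooled before NP-40 was added to 0.5% at 4°C. The supernatant from 21,000xg for 90 min was quantified by TMTpro 16plex LC-MS/MS with channel sums equalised. Values are reported from duplicates as log-two fold change in thermal stability relative to solvent controls.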

[2] = compound: CS(=O)(=O)N1CCN(Cc2cc3nc(-c4cccc5[nH]ncc45)nc(N4CCOCC4)c3s2)CC1 [pictilisib]
Procedure, shortened: as §1

[3] = compound: C[C@@H](Oc1cc(-c2cnn(C3CCNCC3)c2)cnc1N)c1c(Cl)ccc(F)c1Cl [crizotinib]
Procedure, shortened: as §1

[4] = compound: C[C@H](C1=CC=C(C=C1)C(=O)NC2=C3C=CNC3=NC=C2)N
Procedure, shortened: as §1

[5] = compound: C[C@H](Nc1ncnc2nc[nH]c12)c1cc2cccc(Cl)c2c(=O)n1-c1ccccc1 [duvelisib]
Procedure, shortened: as §1

[6] = compound: Cc1cc(Nc2cc(CN3CCOCC3)c3nc(C)c(Cc4ccc(Cl)cc4F)n3n2)n[nH]1 [gandotinib]
Procedure, shortened: as §1

[7] = compound: Cc1cc(Nc2cc(N3CCN(C)CC3)nc(Sc3ccc(NC(=O)C4CC4)cc3)n2)n[nH]1 [tozasertib]
Procedure, shortened: as §1

[8] = compound: Cc1ccc(-n2nc(C(C)(C)C)cc2NC(=O)Nc2ccc(OCCN3CCOCC3)c3ccccc23)cc1 [doramapimod]
Procedure, shortened: as §1

[9] = compound: Cc1ccc(NC(=O)c2ccc(CN3CC[C@H](N(C)C)C3)c(C(F)(F)F)c2)cc1Nc1nccc(-c2cncnc2)n1 [bafetinib]
Procedure, shortened: as §1

[10] = compound: Cc1cccc(CC(=O)N2CCc3c2ccc(-c2cn(C)c4ncnc(N)c24)c3F)n1
Procedure, shortened: as §1

Chain of UniProt Q9H4A6 (Q9H4A6 whole entry, looked up): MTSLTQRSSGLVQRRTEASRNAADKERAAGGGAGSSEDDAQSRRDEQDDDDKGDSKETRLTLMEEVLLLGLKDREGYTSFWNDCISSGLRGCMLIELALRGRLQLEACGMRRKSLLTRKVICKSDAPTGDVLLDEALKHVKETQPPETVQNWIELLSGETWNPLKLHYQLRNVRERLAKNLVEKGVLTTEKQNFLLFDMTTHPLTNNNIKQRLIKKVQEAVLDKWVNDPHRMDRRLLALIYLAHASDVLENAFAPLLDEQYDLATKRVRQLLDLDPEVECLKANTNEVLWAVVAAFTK
Chain of UniProt Q9UBN7 (Q9UBN7 whole entry, looked up): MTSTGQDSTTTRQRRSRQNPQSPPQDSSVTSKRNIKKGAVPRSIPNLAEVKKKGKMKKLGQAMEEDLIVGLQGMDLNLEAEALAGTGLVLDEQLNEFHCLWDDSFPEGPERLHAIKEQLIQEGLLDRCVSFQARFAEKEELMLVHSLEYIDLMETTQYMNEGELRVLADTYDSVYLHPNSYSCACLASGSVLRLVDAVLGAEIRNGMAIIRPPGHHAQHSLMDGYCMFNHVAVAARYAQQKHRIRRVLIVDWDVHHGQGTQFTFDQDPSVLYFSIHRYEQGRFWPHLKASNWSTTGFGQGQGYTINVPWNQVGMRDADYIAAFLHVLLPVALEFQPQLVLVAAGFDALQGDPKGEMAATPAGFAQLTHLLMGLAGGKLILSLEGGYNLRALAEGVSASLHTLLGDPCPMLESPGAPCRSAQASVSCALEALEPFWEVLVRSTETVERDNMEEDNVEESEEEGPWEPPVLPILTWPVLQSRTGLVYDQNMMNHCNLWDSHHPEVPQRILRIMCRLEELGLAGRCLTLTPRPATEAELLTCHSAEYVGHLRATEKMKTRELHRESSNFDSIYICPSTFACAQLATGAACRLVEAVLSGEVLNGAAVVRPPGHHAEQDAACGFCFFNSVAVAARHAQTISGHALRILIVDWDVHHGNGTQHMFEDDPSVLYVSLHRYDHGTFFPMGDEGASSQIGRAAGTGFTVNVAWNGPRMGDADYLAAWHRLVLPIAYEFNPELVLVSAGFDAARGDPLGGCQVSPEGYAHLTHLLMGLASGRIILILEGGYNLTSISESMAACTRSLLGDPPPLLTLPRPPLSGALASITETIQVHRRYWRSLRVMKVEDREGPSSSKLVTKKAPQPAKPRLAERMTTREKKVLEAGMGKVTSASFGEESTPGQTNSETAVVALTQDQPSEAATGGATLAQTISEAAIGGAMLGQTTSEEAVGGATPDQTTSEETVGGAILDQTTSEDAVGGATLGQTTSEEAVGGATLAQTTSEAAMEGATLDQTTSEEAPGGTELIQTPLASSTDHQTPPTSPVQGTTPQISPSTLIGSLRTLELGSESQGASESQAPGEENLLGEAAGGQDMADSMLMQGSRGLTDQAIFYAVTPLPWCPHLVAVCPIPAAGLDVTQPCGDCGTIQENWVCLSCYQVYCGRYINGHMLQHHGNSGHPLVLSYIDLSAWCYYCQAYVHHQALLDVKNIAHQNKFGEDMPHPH
Chain of UniProt P25098 (P25098 whole entry, looked up): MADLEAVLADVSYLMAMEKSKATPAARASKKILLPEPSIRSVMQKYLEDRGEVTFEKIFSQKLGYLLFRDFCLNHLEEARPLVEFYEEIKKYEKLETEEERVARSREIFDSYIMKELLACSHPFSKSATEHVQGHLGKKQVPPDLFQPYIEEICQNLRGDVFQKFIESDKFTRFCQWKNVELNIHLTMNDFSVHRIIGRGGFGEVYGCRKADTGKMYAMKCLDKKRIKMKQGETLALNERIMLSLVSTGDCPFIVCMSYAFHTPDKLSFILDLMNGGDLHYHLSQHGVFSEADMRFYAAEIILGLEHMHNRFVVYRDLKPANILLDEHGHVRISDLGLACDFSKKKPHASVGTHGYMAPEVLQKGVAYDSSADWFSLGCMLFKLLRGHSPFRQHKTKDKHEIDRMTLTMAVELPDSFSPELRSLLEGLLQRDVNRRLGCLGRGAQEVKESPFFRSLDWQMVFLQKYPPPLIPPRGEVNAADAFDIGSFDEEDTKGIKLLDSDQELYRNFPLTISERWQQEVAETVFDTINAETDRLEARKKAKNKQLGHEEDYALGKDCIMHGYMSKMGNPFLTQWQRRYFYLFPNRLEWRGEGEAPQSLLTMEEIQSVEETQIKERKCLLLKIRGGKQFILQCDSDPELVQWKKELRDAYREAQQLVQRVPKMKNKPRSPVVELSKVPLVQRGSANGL
Chain of UniProt Q7Z4V5 (Q7Z4V5 whole entry, looked up): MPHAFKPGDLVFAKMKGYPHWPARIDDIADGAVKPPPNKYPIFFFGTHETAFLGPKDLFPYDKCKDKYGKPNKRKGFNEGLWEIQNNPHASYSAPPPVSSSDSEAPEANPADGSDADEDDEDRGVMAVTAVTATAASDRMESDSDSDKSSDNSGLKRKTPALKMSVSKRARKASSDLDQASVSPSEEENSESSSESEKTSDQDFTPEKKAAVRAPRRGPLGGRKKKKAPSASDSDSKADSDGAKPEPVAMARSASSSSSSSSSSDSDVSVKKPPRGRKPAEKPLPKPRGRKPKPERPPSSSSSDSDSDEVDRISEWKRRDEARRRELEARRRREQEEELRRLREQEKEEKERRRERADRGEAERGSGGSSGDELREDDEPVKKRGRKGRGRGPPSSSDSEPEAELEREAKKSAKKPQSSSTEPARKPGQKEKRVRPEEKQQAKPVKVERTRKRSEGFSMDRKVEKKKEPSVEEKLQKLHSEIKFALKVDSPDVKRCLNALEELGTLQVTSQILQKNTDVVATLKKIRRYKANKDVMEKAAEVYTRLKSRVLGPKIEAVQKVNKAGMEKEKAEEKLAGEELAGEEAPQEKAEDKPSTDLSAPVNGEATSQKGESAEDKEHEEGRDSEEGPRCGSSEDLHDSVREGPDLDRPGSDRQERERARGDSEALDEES
Chain of UniProt Q01581 (Q01581 whole entry, looked up): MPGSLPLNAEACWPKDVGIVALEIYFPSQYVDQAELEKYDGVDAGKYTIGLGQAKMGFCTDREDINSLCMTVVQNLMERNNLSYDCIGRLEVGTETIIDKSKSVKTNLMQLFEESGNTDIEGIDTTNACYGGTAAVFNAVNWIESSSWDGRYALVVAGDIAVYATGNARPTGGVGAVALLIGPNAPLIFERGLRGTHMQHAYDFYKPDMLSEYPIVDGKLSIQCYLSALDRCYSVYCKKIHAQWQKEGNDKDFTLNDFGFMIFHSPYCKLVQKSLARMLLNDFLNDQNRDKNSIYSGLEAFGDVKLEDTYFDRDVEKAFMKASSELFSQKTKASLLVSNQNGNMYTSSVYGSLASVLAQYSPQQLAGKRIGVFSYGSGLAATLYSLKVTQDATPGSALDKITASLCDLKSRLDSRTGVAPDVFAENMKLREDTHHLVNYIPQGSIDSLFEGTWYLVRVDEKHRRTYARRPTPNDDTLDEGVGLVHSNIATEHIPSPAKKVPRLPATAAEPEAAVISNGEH
Chain of UniProt Q9NVX0 (Q9NVX0 whole entry, looked up): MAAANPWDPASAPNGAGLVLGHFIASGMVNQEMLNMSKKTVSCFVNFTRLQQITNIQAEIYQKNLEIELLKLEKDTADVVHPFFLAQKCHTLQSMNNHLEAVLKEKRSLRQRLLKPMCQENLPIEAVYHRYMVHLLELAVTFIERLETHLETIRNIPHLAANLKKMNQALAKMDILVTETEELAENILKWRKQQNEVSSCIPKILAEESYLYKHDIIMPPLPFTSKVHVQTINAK
Chain of UniProt P51617 (P51617 whole entry, looked up): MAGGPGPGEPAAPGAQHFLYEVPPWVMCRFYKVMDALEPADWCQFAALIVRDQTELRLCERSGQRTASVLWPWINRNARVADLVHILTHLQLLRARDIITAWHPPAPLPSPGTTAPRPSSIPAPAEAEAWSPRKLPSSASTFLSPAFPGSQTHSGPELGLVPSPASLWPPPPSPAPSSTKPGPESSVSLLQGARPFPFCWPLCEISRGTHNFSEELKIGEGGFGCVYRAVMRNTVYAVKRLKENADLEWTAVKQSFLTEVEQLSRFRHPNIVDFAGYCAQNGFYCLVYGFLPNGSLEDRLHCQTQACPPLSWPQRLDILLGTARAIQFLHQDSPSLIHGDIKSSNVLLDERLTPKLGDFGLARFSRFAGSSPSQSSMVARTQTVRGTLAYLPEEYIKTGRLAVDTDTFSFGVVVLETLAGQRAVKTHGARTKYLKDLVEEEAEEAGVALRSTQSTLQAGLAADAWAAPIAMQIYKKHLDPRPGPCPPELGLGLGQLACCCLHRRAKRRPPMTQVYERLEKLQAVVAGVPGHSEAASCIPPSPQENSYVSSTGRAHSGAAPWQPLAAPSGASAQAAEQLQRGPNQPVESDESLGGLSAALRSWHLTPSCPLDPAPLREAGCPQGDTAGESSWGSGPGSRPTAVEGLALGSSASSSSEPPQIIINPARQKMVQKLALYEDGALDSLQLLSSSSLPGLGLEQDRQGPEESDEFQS
Chain of UniProt Q14145 (Q14145 whole entry, looked up): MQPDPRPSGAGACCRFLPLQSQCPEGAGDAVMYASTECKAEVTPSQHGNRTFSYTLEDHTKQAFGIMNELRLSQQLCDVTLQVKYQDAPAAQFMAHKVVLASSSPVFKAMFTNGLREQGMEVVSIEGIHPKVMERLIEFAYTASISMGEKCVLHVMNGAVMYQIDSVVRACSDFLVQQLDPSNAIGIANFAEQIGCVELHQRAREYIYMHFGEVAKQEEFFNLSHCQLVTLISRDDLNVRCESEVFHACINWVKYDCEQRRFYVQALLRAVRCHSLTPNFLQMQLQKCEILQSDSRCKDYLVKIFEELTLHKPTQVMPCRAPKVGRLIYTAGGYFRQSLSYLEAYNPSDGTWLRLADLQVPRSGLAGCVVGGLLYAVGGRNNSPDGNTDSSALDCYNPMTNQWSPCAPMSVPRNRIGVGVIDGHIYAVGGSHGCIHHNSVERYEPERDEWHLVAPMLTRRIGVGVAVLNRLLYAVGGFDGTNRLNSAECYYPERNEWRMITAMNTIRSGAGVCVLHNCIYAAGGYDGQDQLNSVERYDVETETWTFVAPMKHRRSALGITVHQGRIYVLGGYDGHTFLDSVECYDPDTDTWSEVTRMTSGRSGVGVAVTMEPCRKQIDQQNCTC

Target | log2 fold change [1] | log2 fold change [2] | log2 fold change [3] | log2 fold change [4] | log2 fold change [5] | log2 fold change [6] | log2 fold change [7] | log2 fold change [8] | log2 fold change [9] | log2 fold change [10]
GLB1 (UniProt P16278) | -0.02 | 0.001 | -0.003 | -0.017 | 0.004 | 0.012 | -0.084 | 0.016 | -0.03 | 0.008
IRF2BPL (UniProt Q9H1B7) | 0.017 | 0.024 | -0.006 | -0.216 | 0.006 | 0.07 | -0.005 | -0.004 | -0.015 | 0.075
HMGCS1 (UniProt Q01581) | 0.077 | 0.018 | 0.001 | -0.031 | 0.003 | 0.006 | -0.006 | 0.036 | 0.013 | -0.004
HNRNPD isoform 3 (UniProt Q14103) | -0.062 | 0.126 | -0.07 | -0.08 | 0.043 | 0.094 | -0.078 | 0.045 | 0.166 | 0.033
INF2 (UniProt Q27J81) | 0.024 | -0.019 | -0.043 | 0.002 | -0.051 | -0.001 | 0.04 | 0.049 | -0.068 | 0.128
HEATR3 (UniProt Q7Z4Q2) | -0.003 | 0 | -0.074 | -0.006 | -0.005 | -0.078 | -0.021 | 0.027 | -0.064 | 0.031
GRK2 (UniProt P25098) | -0.063 | 0.015 | -0.038 | 0.024 | 0.017 | 0.077 | -0.02 | 0.033 | -0.017 | -0.035
IRAK1 (UniProt P51617) | 0.023 | -0.008 | 0.799 (active) | -0.111 | -0.169 | 0.26 | -0.116 | 0.172 | -0.036 | 0.168
HK1 isoform 2 (UniProt P19367) | 0 | -0.009 | -0.023 | -0.026 | -0.033 | -0.051 | 0.038 | 0.039 | -0.023 | 0.029
GNE isoform 2 (UniProt Q9Y223) | 0.012 | -0.005 | -0.053 | -0.01 | -0.011 | -0.127 | -0.008 | 0.021 | -0.031 | 0.034
ILK (UniProt Q13418) | 0.01 | -0.005 | -0.038 | 0.01 | -0.036 | -0.015 | 0.005 | 0.004 | -0.002 | 0.007
HDGFL2 isoform 2 (UniProt Q7Z4V5) | 0.02 | 0.027 | -0.028 | -0.348 (active) | 0.037 | 0.248 (active) | 0.018 | -0.003 | 0 | 0.167
IGF2BP2 (UniProt Q9Y6M1) | -0.034 | -0.015 | 0.012 | -0.031 | 0 | 0.009 | -0.011 | 0.021 | -0.093 | 0.048
GSK3B isoform 2 (UniProt P49841) | -0.083 | 0.191 | 0.003 | 0.018 | -0.02 | 0.59 | -0.078 | 0.03 | -0.041 | -0.06
KARS1 (UniProt Q15046) | -0.002 | 0 | 0.003 | 0.036 | 0.004 | -0.082 | 0.025 | 0.007 | -0.025 | -0.026
HMGA1 (UniProt P17096) | -0.023 | 0.03 | 0.007 | -0.27 | 0.058 | 0.069 | -0.062 | -0.02 | 0.043 | 0.036
GSTM4 (UniProt Q03013) | -0.091 | 0.073 | -0.006 | -0.118 | -0.034 | 0.011 | -0.12 | 0.076 | 0.029 | 0.051
KBTBD2 (UniProt Q8IY47) | -0.036 | -0.019 | -0.073 | -0.139 | -0.01 | 0.124 | -0.056 | -0.005 | -0.07 | 0.138
IARS2 (UniProt Q9NSE4) | -0.023 | -0.013 | -0.01 | 0.19 | -0.007 | -0.057 | 0.02 | 0.011 | -0.002 | -0.049
HSD17B12 (UniProt Q53GQ0) | 0.31 (active) | -0.034 | -0.025 | -0.158 | -0.08 | 0.41 (active) | 0.011 | 0.047 | -0.019 | 0.149
IMMT (UniProt C9J406) | 0.017 | 0.082 | -0.116 | -0.461 (active) | 0.003 | 0.048 | 0.015 | -0.034 | 0.03 | 0.168
HAUS2 (UniProt Q9NVX0) | -0.033 | -0.187 | -0.055 | 0.167 | 0.049 | -0.159 | 0.067 | -0.047 | 0.005 | -0.017
KEAP1 (UniProt Q14145) | -0.005 | -0.023 | -0.007 | 0 | 0.026 | 0.019 | -0.017 | 0.01 | 0 | 0.008
GOLPH3 (UniProt Q9H4A6) | 0.007 | -0.013 | -0.123 | -0.049 | 0.005 | 0.034 | 0.025 | 0.031 | -0.073 | 0.045
IMPDH2 (UniProt P12268) | 0.027 | 0.043 | -0.007 | -0.011 | -0.012 | -0.04 | -0.017 | 0.029 | 0.041 | 0.012
HSP90AA4P (UniProt Q58FG1) | -0.035 | -0.129 | -0.032 | -0.464 (active) | 0.011 | 0.042 | 0.08 | -0.034 | -0.235 | 0.128
HERC2 (UniProt O95714) | -0.001 | -0.007 | -0.055 | -0.041 | 0.023 | -0.007 | 0.022 | 0.058 | -0.15 | 0.153
GNB1 (UniProt P62873) | 0.054 | -0.022 | -0.106 | -0.114 | 0.003 | 0.04 | -0.023 | 0.079 | 0.123 | 0.04
HDAC2 (UniProt Q92769) | -0.006 | 0.002 | 0.057 | -0.047 | -0.028 | 0.018 | 0.014 | -0.05 | -0.021 | 0.028
HDAC6 (UniProt Q9UBN7) | -0.019 | -0.085 | -0.039 | 0.014 | 0.065 | -0.017 | 0.002 | 0.012 | -0.069 | -0.01

— the supplement of paper PMC10849652
